Test results: PubChem BioAssay (NCATS)
Records with an inconclusive call do not appear. Values without a mark were called inactive. Activity calls are given as the source filed them. The call rests on the fitted dose curve; in most records, active means well fitted cell-killing curve with a large enough effect; inconclusive means small, poorly fitted or top-dose-only effect, or effect the other way; inactive means no such curve, though single readings can be large or run the other way.

Experiment: Quantitative High-Throughput drug screen in 47 multiple myeloma cell lines against the NCATS MIPE library collection: KMS27_JCRB cell viability assay (AID 1918970); further: nearly all actives have a fitted effect of over 30% in size
Details: KMS27 myeloma cells, CellTiter-Glo ATP viability, 48 h; series mostly up to 45.8 µM; viability (% of DMSO): at the top concentration
From the text: PI: Beverly A. Mock Ph.D.
Laboratory of Cancer Biology and Genetics,
Center for Cancer Research, National Cancer Institute,
National Institute of Health, Bethesda, Maryland
Drug resistance and disease progression are common in multiple myeloma (MM) patients, underscoring the need for new therapeutic combinations. […] We hypothesized that effective combinations would reduce MYC expression and enhance p16 activity. […] These preclinical data identify potentially useful drug combinations for evaluation in drug-resistant MM and reveal potential mechanisms of combined drug sensitivity.
Described herein is the primary MIPE qHTS used to cherrypick compounds. Validated compounds were then further tested for potential synergistic activiy.
[1] Peat TJ, Gaikwad SM, Dubois W, Gyabaah-Kessie N, Zhang S, Gorjifard S, Phyo Z, Andres M, Hughitt VK, Simpson RM, Miller MA, Girvin AT, Taylor A, Williams D, D'Antonio N, Zhang Y, Rajagopalan A, Flietner E, Wilson K, Zhang X, Shinn P, Klumpp-Thomas C, McKnight C, Itkin Z, Chen L, Kazandijian D, Zhang J, Michalowski AM, Simmons JK, Keats J, Thomas CJ, Mock BA. Drug combinations identified by high-throughput screening promote cell cycle transition and upregulate Smad pathways in myeloma. […] Epub 2023 Jun 24. PMID: 37356470; PMCID: PMC10408729.
SEQUENCE No. (e.g., 1, 2, 3, etc.); […] (e.g., Cells, Incubation, Reagent, etc.); VALUE and DESCRIPTION.
1; Cells; 5 uL; white, solid bottom 1536-well Greiner assay plate.
2; Compounds; 23 nL; Kalypsis pin tool (Wako USA) equipped with a 1536-well pin head to transfer to the assay plates.
3; Incubation; 48 hours; 37C incubation.
4; Reagent;5uL; CellTiter Glo (Promega).
5; Detector; 425V; Luminescence; Viewlux PerkinElmer.
NOTES (numbers refer to Sequence numbers above)
1. The cell-based screening methods employed in this study were like those previously published. Briefly, the corresponding myeloma cell lines were screened in 1,536-well plates with 500 cells, 5-uL per well for inhibition of cell viability (assessed by measuring ATP levels with CellTiterGlo).
2. NCATS MIPE 4.0 library of approved and investigational drugs were added using the Kalypsis pin tool. Wells treated with DMSO only for 100% viability and media only wells for 0% viability were used as controls.
3. The assay plates were covered and incubated for 48 hours in a 37C, 5% CO2 incubator with controlled humidity.
4. After 48 hours, CellTilter-GloTM luminescent substrate mix (Promega) reagent was added to the assay plate and plates we incubated for 5 min at room temperature.
5. Signal was measured as median relative luminescence units on a ViewLux (PerkinElmer) multiplate reader.
[1] Heske CM, Davis MI, Baumgart JT, Wilson K, Gormally MV, Chen L, Zhang X, Ceribelli M, Duveau DY, Guha R, Ferrer M, Arnaldez FI, Ji J, Tran HL, Zhang Y, Mendoza A, Helman LJ, Thomas CJ. Matrix Screen Identifies Synergistic Combination of PARP Inhibitors and Nicotinamide Phosphoribosyltransferase (NAMPT) Inhibitors in Ewing Sarcoma. Clin Cancer Res. 2017 Dec 1;23(23):7301-7311. doi: 10.1158/1078-0432.CCR-17-1121. Epub 2017 Sep 12. PMID: 28899971; PMCID: PMC6636827.
Potency means the concentration at half of the fitted maximal effect.

| SMILES | Potency | viability (% of DMSO) |
| --- | --- | --- |
| COc1cc2nc(N3CCCN(C)CC3)nc(NC3CCN(Cc4ccccc4)CC3)c2cc1OC | 4.18 µM (active) | – |
| C1CCC(C(CC2CCCCN2)C2CCCCC2)CC1 (stereo not given) | 10.5 µM (active) | – |
| CC1CC2C3CCC4=CC(=O)C=C[C@]4(C)[C@@]3(F)[C@@H](O)C[C@]2(C)[C@@]1(O)C(=O)CO (stereo not given in full) | – | 125% |
| CCOC(=O)[C@H](CCc1ccccc1)N[C@H]1CS[C@H](c2cccs2)CN(CC(=O)O)C1=O | 0.296 µM (active) | – |
| Cc1noc(NS(=O)(=O)c2ccc(N)cc2)c1C | – | 100% |
| CCOc1cc(N)c(Cl)cc1C(=O)NCC1CN(Cc2ccc(F)cc2)CCO1 (stereo not given) | – | 121% |
| N=C(N)c1ccc(OCCCCCOc2ccc(C(=N)N)cc2)cc1 | – | 125% |
| Cc1oc(=O)oc1CN1CCN(c2cc3c(cc2F)c(=O)c(C(=O)O)c2n3C(C)S2)CC1 (stereo not given) | – | 122% |
| Cn1nnc2c(C(N)=O)ncn2c1=O | – | 114% |
| CCCOc1ccc(C(=O)OCCN(CC)CC)cc1N | – | 105% |
| CCN[C@H]1C[C@H](C)S(=O)(=O)c2sc(S(N)(=O)=O)cc21 | – | 82.8% |
| CCN(CC)CCn1c(=O)c(Cc2ccc(OC)cc2)nc2ccccc21 | 10.5 µM (active) | – |
| Nc1nc(N)nc(-c2cc(Cl)ccc2Cl)n1 | – | 103% |
| COc1cc([C@@H]2c3cc4c(cc3[C@H](O)[C@H]3COC(=O)[C@H]23)OCO4)cc(OC)c1OC | – | 14.8% |
| Cc1cccc(Nc2ccncc2S(=O)(=O)NC(=O)NC(C)C)c1 | – | 94.5% |
| CC(C)(C)C(=O)OCOP(=O)(COCCn1cnc2c(N)ncnc21)OCOC(=O)C(C)(C)C | 0.469 µM (active) | – |
| CC(C)(C#N)c1cc(Cn2cncn2)cc(C(C)(C)C#N)c1 | – | 99% |
| CCc1cc(C(N)=S)ccn1 | – | 116% |
| CCCc1nc(C)c2c(=O)[nH]c(-c3cc(S(=O)(=O)N4CCN(CC)CC4)ccc3OCC)nn12 | 4.69 µM (active) | – |
| NC(=O)c1cccnc1 | 0.003 µM (active) | – |

| SMILES | Potency | viability (% of DMSO) |
| --- | --- | --- |
| Nc1ccc(S(=O)(=O)Nc2ccccn2)cc1 | – | 138% |
| CC[C@H](C)C(=O)O[C@H]1C[C@@H](C)C=C2C=C[C@H](C)[C@H](CC[C@@H]3C[C@@H](O)CC(=O)O3)[C@H]21 | – | 107% |
| CS(=O)(=O)c1ccc([C@@H](O)[C@@H](CO)NC(=O)C(Cl)Cl)cc1 | – | 102% |
| CC(C)NCC(O)c1ccc(NS(C)(=O)=O)cc1 (stereo not given) | – | 128% |
| COc1cc2ncnc(Nc3cccc(Cl)c3)c2cc1OC | 29.6 µM (active) | – |
| CN(C)CCc1c[nH]c2ccc(CS(=O)(=O)N3CCCC3)cc12 | 23.5 µM (active) | – |
| COc1ncnc(NS(=O)(=O)c2ccc(N)cc2)c1OC | – | 92.5% |
| CCOC(=O)c1ccc(C#Cc2ccc3c(c2)C(C)(C)CCS3)nc1 | – | 117% |
| CC(=O)Oc1ccccc1C(=O)Nc1ncc([N+](=O)[O-])s1 | 12.1 µM (active) | – |
| CN(Cc1cc(Br)cc(Br)c1N)C1CCCCC1 | – | 133% |
| COc1ccc2cc3[n+](cc2c1OC)CCc1cc2c(cc1-3)OCO2 | 16.6 µM (active) | – |
| NCCCC(O)(P(=O)(O)O)P(=O)(O)O | – | 126% |
| CC(=O)CC(c1ccccc1)c1c(O)c2ccccc2oc1=O (stereo not given) | – | 113% |
| CCCCOc1ccc(CC(=O)NO)cc1 | 33.2 µM (active) | – |
| CNS(=O)(=O)Cc1ccc2[nH]cc(CCN(C)C)c2c1 | – | 98.3% |
| C[C@@H](NCCCc1cccc(C(F)(F)F)c1)c1cccc2ccccc12 | – | 114% |
| O=C(O)c1cc(=O)[nH]c(=O)[nH]1 | – | 121% |
| COc1ccc(C(=O)CC(=O)c2ccc(C(C)(C)C)cc2)cc1 | 3.32 µM (active) | – |
| Cc1ncc([N+](=O)[O-])n1CCO | – | 114% |
| Oc1c(Cl)cc(Cl)c2cccnc12 | 16.6 µM (active) | – |
